The text below walks through data of PubChem BioAssay AID743361 (Molecular Libraries Program, Specialized Chemistry Center, …, 2014).

The source made the active and inactive calls. No rule for the calls is given here.

The experiment is described as follows: cell-free Rh123 fluorescence quenching read-out – biochemical, dry powder samples, uHTS hits, counter-screen for mtPTP inhibitor project, dose response (AID 743361). To be noted: Rhodamine 123 fluorescence quenching counterscreen. (A counterscreen serves to expose hits that act by an unwanted route or on another target.)
Turning to `COc1ccc(C(=O)CCN2CCCC(C)C2)cc1` (stereo unspecified), the IC50 – broadly, the concentration at which inhibition is half-maximal – was > 100 µM (inactive). The same measure for `O=C(Nc1ccc(CN2CCCCC2)cc1)c1cc(Cl)cc(OCc2ccccc2)c1`: 26.9 µM (active); for `CN1CCN(CCc2ccc(NS(=O)(=O)c3ccc(F)c(Cl)c3)cc2)CC1`: > 100 µM (inactive); for `O=C(Nc1ccc(Cl)cc1)c1cc(-c2ccccc2)on1`: > 100 µM (inactive).

Turning to `COc1ccc(Cl)cc1C(=O)Nc1ccc(CCN2CCCCC2)cc1`, the IC50 was > 100 µM (inactive). In the case of `COc1ccc(Cl)c(C(=O)Nc2ccc(CN3CCN(C)CC3)cc2)c1` it was > 100 µM (inactive).

For `COc1ccc(Cl)cc1S(=O)(=O)Nc1ccc(CCN2CCCCC2)cc1`, the IC50 was > 100 µM (inactive). Consider `CCc1ccccc1NC(=O)c1cc(-c2ccccc2)on1`, for which the IC50 was > 100 µM (inactive). For `O=C(Nc1ccccc1C(F)(F)F)c1cc(-c2ccccc2)on1`, the IC50 is > 100 µM (inactive). On to `COc1ccc(Cl)c(C(=O)Nc2ccc(CN3CCCCC3)cc2)c1`, for which the IC50 was > 100 µM (inactive). The same measure for `O=C(Nc1cccc(Cl)c1Cl)c1cc(-c2cccc(O)c2)on1`: > 100 µM (inactive); for `O=C(Nc1ccccc1OCc1ccccc1)c1cc(-c2cccc(O)c2)on1`: > 100 µM (inactive).

With `COc1ccc(Cl)cc1C(=O)Nc1ccc(CCN2CCNCC2)cc1`, the IC50 is > 100 µM (inactive). `COc1ccc(Cl)cc1C(=O)Nc1ccc(CN2CCOCC2)cc1`: the IC50 is > 100 µM (inactive). The same measure for `O=C(Nc1ccc(OCc2ccccc2)c(Cl)c1)c1cc(-c2cccc(O)c2)on1`: > 100 µM (inactive). In the case of `O=C(Nc1cccc(Cl)c1)c1cc(-c2ccccc2)on1` it was > 100 µM (inactive); in that of `O=S(=O)(Nc1ccc(CN2CCCCC2)cc1)c1ccc(F)c(Cl)c1`, > 100 µM (inactive); in that of `CN1CCN(CCc2ccc(NS(=O)(=O)c3cccc(Cl)c3)cc2)CC1`, > 100 µM (inactive). In the case of `Cc1c(Cl)cccc1NC(=O)c1cc(-c2cccc(O)c2)on1`, the IC50 was > 100 µM (inactive). In the case of `COc1ccc(Cl)cc1C(=O)Nc1ccc(N2CCOCC2)cc1` it was > 100 µM (inactive); in that of `Cc1ccc(-c2cc(C(=O)Nc3cccc(Cl)c3)no2)cc1`, > 100 µM (inactive). Consider `COc1ccc(Cl)cc1C(=O)Nc1ccc(CN2CCNCC2)cc1`, for which the IC50 is > 100 µM (inactive).

Take `CCN(CC)c1ccc(NC(=O)c2ccc(OC)c(Cl)c2)cc1`: the IC50 was > 100 µM (inactive). The same measure for `Cc1ccc(NC(=O)c2cc(-c3cccc(O)c3)on2)cc1Cl`: > 100 µM (inactive); for `CCCc1cc(C(=O)Nc2ccc(Br)cc2)no1`: > 100 µM (inactive). The same measure for `O=C(Nc1ccc(CN2CCCCC2)cc1)c1ccc(Cl)c(OCc2ccccc2)c1`: 28.2 µM (active); for `COc1cccc(-c2cc(C(=O)Nc3cc(Cl)ccc3C)no2)c1`: > 100 µM (inactive); for `COc1ccc(Cl)cc1S(=O)(=O)Nc1ccc(CN2CCCCC2)cc1`: > 100 µM (inactive). The same measure for `CC1CCN(CCCC(=O)c2ccc(Br)cc2)CC1`: > 100 µM (inactive); for `COc1ccc(Cl)cc1C(=O)Nc1cccc(CN2CCNCC2)c1`: > 100 µM (inactive); for `COc1ccc(Cl)cc1C(=O)Nc1ccc(CCN2CCOCC2)cc1`: > 100 µM (inactive).
